Assay results as given in PubChem BioAssay AID411 (National Center for Advancing Translational Sciences (NCATS), 2006).
Among all 72,000 compounds or so, about 1,600 (2.2%) were called active. The call rests on the fitted dose curve; in most records, active means well fitted inhibition curve with a large enough effect; inconclusive means small, poorly fitted or top-dose-only effect; inactive means flat fitted curve, though single readings scatter. The sample as a whole holds a higher share of actives than the screen did.

molecular target: Luciferin 4-monooxygenase (Photinus pyralis) (UniProt P08659); assay: qHTS Assay for Inhibitors of Firefly Luciferase; settings: purified firefly luciferase, luminescence, 8 min; series mostly up to 57.1 µM; activity change, negative = inhibition: at the top concentration; further: nearly all actives have a fitted effect of over 40% in size
Sequence (P08659 whole entry, looked up): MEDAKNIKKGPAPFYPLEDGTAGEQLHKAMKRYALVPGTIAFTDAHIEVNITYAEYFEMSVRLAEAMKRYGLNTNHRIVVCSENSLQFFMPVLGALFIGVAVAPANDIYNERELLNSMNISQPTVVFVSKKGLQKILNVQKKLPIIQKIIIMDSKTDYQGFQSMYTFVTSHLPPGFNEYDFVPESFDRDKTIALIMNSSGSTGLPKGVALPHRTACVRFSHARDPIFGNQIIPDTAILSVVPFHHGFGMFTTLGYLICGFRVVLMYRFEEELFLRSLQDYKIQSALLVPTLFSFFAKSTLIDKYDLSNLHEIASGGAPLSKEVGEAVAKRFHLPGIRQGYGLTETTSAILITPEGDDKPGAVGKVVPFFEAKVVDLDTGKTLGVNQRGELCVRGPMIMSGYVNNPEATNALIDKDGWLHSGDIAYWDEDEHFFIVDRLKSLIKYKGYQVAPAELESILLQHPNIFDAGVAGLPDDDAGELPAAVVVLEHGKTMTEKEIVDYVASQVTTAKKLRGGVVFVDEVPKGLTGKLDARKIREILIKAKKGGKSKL
Description: To aid in the interpretation of high-throughput screening (HTS) results derived from luciferase-based assays, we used quantitative HTS, an approach that defines the concentration-response behavior of each library sample, to profile the ATP-dependent luciferase from Photinus pyralis against more than 72 000 samples. Luciferase (PKLight, Cambrex Corporation) was assayed for its ability to generate light using ATP and luciferin as substrates. The ATP concentration in the assay (10 uM) was within the linear range of enzyme activity for the assay conditions used. See following reference for further details: [1] Auld DS, Southall NT, Jadhav A, Johnson RL, Diller DJ, Simeonov A, Austin CP, Inglese J. Characterization of chemical libraries for luciferase inhibitory activity. J Med Chem. 2008 Apr 24;51(8):2372-86. Auld DS, Zhang YQ, Southall NT, Rai G, Landsman M, Maclure J, Langevin D, Thomas CJ, Austin CP, Inglese J. A Basis for Reduced Chemical Library Inhibition of Firefly Luciferase Obtained from Directed Evolution. J. Med. Chem., 2009, 52 (5), pp 1450#1458 [3] Auld DS, Thorne N, Nguyen DT, Inglese J. A specific mechanism for nonspecific activation in reporter-gene assays. ACS Chem Biol. 2008 Aug 15;3(8):463-70. Auld DS, Thorne N, Maguire WF, Inglese J. Mechanism of PTC124 activity in cell-based luciferase assays of nonsense codon suppression. Proc Natl Acad Sci U S A. 2009 Mar 3;106(9):3585-90. Inglese J, Auld DS, Jadhav A, Johnson RL, Simeonov A, Yasgar A, Zheng W, Austin CP. Quantitative high-throughput screening: a titration-based approach that efficiently identifies biological activities in large chemical libraries. Proc Natl Acad Sci U S A. 2006 Aug 1;103(31):11473-8.
Four uL of substrate mix (final concentration, 50 mM imidazole pH 7.2, 50 mM KCl, 7 mM MgCl2, 10 uM ATP, 0.01% Tween 20, 0.05% BSA) was dispensed into white 1536 well plates. Twenty-three nL of compound was delivered by a pin tool and 2 uL of luciferase detector mix (PKLight, Cambrex) was added. Following 8-minute incubation at ambient temperature, luminescence was measured by a ViewLux (Perkin Elmer) at 5 seconds exposure/plate.
On the % scale 0 is the no-effect control and ±100 the full control effect; potency means the concentration at half of the fitted maximal effect.

Activity change, negative = inhibition, inactive:
O=C1CC2(CCCCC2)Oc2ccc(OCC(=O)N3CCOCC3)cc21 0.0464%, O=S(=O)(N1CCOCC1)N1CCN(c2ccccc2F)CC1 0.783%, CC(=O)c1c(C)[nH]c(C(=O)NCCCN2CCCC2)c1C -0.766%, CCc1ccccc1NC1c2ccccc2C(=O)N1c1cccnc1 (configuration not stated) 4.17%, Fc1cc(F)c2nc(N3CCOCC3)sc2c1 -2.74%, Cc1cc(C(=O)COC(=O)CCCN2C(=O)c3ccccc3C2=O)c(C)n1C -25.1%, Cc1ccc(F)cc1NC(=O)c1ccc2c(c1)OCO2 0.628%, CCOc1ccc(NC(=O)CSc2nc3c(c(=O)n2-c2ccccc2OC)SCC3)cc1 2.17%, CCCOC(=O)C1=C(C)NC2=C(C(=O)C(C(=O)OC)C(C)C2)C1c1ccc(N(C)C)cc1 (configuration not stated) 3.23%, CCc1ccc(-c2nnn(Cc3nn[nH]n3)n2)cc1 -3.49%, Cc1noc(C)c1C(=O)Nc1ccccn1 0.167%, CCCN1C2=C(C(=O)CCC2)C(c2ccc(O)c(Br)c2)C2=C1CCCC2=O -0.424%, COc1ccc(OCC(=O)N2CCN(C(=O)COc3ccccc3)CC2)cc1 1.46%, CCCOC(=O)c1[nH]c2c(c1C)C(=O)CC(c1cc(OC)c(OC)c(OC)c1)C2 (configuration not stated) 0.417%, Cc1nnc(SCC(=O)NCCOc2ccc(Cl)cc2)n1-c1ccccc1 1.39%, CCOC(=O)N1CCC(NC(=O)c2ccc3nc(N4CCOCC4)sc3c2)CC1 0.545%, CCOc1ccc2nc(N3CCCN(C(=O)Nc4ccccc4C)CC3)c(C#N)cc2c1 -4.69%, CSc1nnc2c(n1)OC(c1cn(C)c3ccccc13)N(C(C)=O)c1ccccc1-2 (configuration not stated) 1.54%, Cc1onc(-c2ccccc2)c1C(=O)N1CCOCC1 0.0698%, Cc1ccc(-c2noc(CCC(=O)Nc3ccccc3N3CCN(C)CC3)n2)cc1 0.968%, O=C(CCCOc1ccccc1)Nc1cccc(C(=O)O)c1 -10.1%, C[C@H](CCC(=O)NCC(=O)O)[C@H]1CC[C@H]2[C@H]3[C@@H](C[C@@H](O)[C@]12C)[C@]1(C)CC[C@H](O)C[C@@H]1C[C@@H]3O 0.706% [at 25.5 µM], Cc1nc2cnc(Nc3ccccc3)nc2n(Cc2ccc(F)cc2)c1=O -0.327% [at 11.4 µM], Cn1c(NC(=O)c2ccc3c(c2)OCO3)cc(=O)n(C)c1=O 1.02%, COc1ccc(C(=O)N2CCC[C@@]3(CCN(C(=O)NC(C)C)C3)C2)cc1 -0.0908% [at 11.4 µM], Cc1ccc(-c2noc(CCC(N)=O)n2)cc1 -1.58%, Cc1nn(-c2ccccc2)c2sc(C(=O)N(Cc3ccco3)C(C)C(=O)NC(C)(C)C)cc12 (configuration not stated) -28.1%, CCOc1ccc(C(=O)Nc2ccncc2)cc1 -24.2%, CCCCC[C@H](O)CCCC(=O)O 2.9%, CCC(CC)C(=O)Nc1cccc(C(=O)N2CCCC2)c1 0.159%, O=C1C=C(NCCNc2c(F)c(F)c(CO)c(F)c2F)CCC1 -5.44% [at 25.5 µM], COc1ccc(NC(=O)c2c(C)oc3c2CCCC3)cc1 -2.79%, CNC(=O)NCCN1CCCC1=O 2.71%, Cc1c(O)c(Br)c(C)c(O)c1Br (tested in a mixture with another compound) -10.4% [at 11.4 µM], CCCCc1nc2c(=O)[nH]c3ccccc3c2o1 -2.14%, COc1cc2c(cc1OC)C(c1ccncc1)CC(=O)N2 (configuration not stated) 0.391%, CCC(=O)Nc1cccc(NC(=O)c2cccnc2)c1 -4.65%, Cn1c(=O)n(C)c2cc(C(=O)Nc3ccc4c(c3)OCO4)ccc21 -24.6%, CCCCn1c(CN2CCN(CCO)CC2)nc2ccccc21 3.37%, O=C(c1ccncc1)N1CCC2(CCCN(C(c3ccccc3)c3ccccc3)C2)CC1 -0.104% [at 11.4 µM], CCOC(=O)CCC(=O)OCC(=O)NC(C)C1CC2CCC1C2 (configuration not stated) -0.786%, CCc1ccccc1N(CC(=O)N1CCN(c2ccccc2F)CC1)S(C)(=O)=O 1.6%, C/C(=C\c1ccco1)C1Nc2cccc3cccc(c23)N1 -10.3%, CCN(CC)C(=O)CSc1nnc(-c2cccc(OC)c2)o1 -5.13%, N[C@H](C(=O)O)c1ccc(C(=O)O)c(O)c1 0.32%, CCOc1ccc(N(CC(=O)NCc2ccc(OC)cc2)S(=O)(=O)c2c(C)noc2C)cc1 0.209%, COc1ccc2occ(C(=O)c3ccc(N=C(C)N(C)C)cc3)c2c1 -12.2%, N#Cc1c2c(c(-c3ccccc3)[nH]c1=O)CCCC2 1.63% [at 25.5 µM], O=C(CCN1C(=O)c2ccncc2C1=O)Nc1ccc2c(c1)OCCO2 -1.7%, O=C(COc1ccc2oc3c(c2c1)CCCC3)Nc1ccccn1 -13%, CCOC(=O)c1cc(NC(=O)c2cccnc2)cc(C(=O)OCC)c1 -0.799%, Cc1ccc(OCC(=O)Nc2ccc(-c3nc4ncccc4o3)cc2)cc1 -5.29%, O=C(Nc1cccnc1)c1ccc2c(c1)OCO2 -6.01%, Cc1nnc(SCC(=O)N2CCc3ccccc32)n1-c1ccccc1 0.58%, CCOC(=O)CSc1nnc(-c2ccncc2)o1 2.7%, N#CC1=C(N)Oc2cc(O)ccc2C1C1CCCCC1 (configuration not stated) -0.463%, c1ccc(-n2ncc(-c3nn[nH]n3)n2)cc1 -2.16%, CS(=O)(=O)N1CCC2(CC1)CN(Cc1cc(C(F)(F)F)cc(C(F)(F)F)c1)C2 -0.965% [at 11.4 µM], O=C(Nc1cnccn1)c1cccnc1 0.489%, COc1ccc(N2CCN(C(=O)CSc3nc4cc(OC)c(OC)cc4cc3C#N)CC2)cc1 -1.56%, COc1cccc(Cn2c(=O)c(CCc3ccccc3)nc3cnc(N(C)C)nc32)c1 0.592% [at 11.4 µM], C=CCN(CC=C)C(=O)CN1C(=O)c2ccccc2C1=O 0.175%, Cc1ccc(C(=O)Nc2ccc3c(c2)OCO3)cc1S(=O)(=O)N1CCCCC1 -16.5%, CNc1nc(-c2ccccc2OC)nc2ccccc12 -0.211% [at 2.29 µM], CCCOc1ccc(/C(O)=C2/C(=O)C(=O)N(CCN(C)C)C2c2ccc(OC)c(OC)c2)cc1 (configuration not stated) 2.31% [at 25.5 µM], Cc1ccc(C(=O)NCC2CCCO2)o1 (configuration not stated) 1.19%, CC[C@H](c1ccccc1)c1cc(C(C)(C)C)cc(C(C)(C)C)c1O 2.75% [at 11.4 µM], FC(F)Oc1ccccc1C1CC(c2ccc(Br)s2)Nc2ncnn21 (configuration not stated) -0.115%, COc1cccc(-c2nc(S(=O)(=O)c3ccccc3)c(N3CCOCC3)o2)c1 0.874%, Cc1ccc(Cn2ccc(NC(=O)c3cc(C(C)C)on3)n2)cc1 -5.95%, COc1ccccc1N1CCN(CCN2C(=O)c3ccccc3C(C)(C)C2=O)CC1 -0.281%, CCn1nnc(NC(=O)c2c(OC)cccc2OC)n1 1.07%, CCOC(=O)CCc1c(C)c2ccc(OCc3nn[nH]n3)c(C)c2oc1=O -29.4%, Cc1nc2ccccc2c2oc(C(=O)NCC3CCCO3)cc12 (configuration not stated) -0.52%, CCCn1c(=O)c2[nH]c(-c3ccc(OCC(=O)NCCN)cc3)nc2n(CCC)c1=O 2.64%, Cc1cc(N2CCCCC2)nc2ccc(Cc3ccc4nc(N5CCCCC5)cc(C)c4c3)cc12 0.114% [at 11.4 µM], O=C(OCCO)c1cc(Cl)c(C(=O)OCCO)cc1Cl 2.17%, COC(=O)COc1ccc2oc(=O)cc(C)c2c1 0.108%, CCN(CC)S(=O)(=O)c1cccc(C(=O)Nc2ccccc2)c1 -6.08%, c1ccc(CNc2ncncc2-c2cccnc2)cc1 -1.06% [at 2.29 µM], CCOc1cccc(C(=O)Nc2cccnc2)c1 1.45%, CC(=O)c1cccc(NC(=O)c2ccncc2)c1 -0.13%, O=C(NCc1ccco1)c1sc2cccc(F)c2c1Cl -3.25%, COc1ccc(OC)c([C@H](O)CNC(=O)CN)c1 3.26% [at 25.5 µM], CN1CCc2[nH]nc(-c3n[nH]c4c3CN(C)CC4)c2C1 2.79% [at 11.4 µM], Cc1ccc(OCC(O)CN2CCN(CC(O)COc3ccc(C)cc3Cl)CC2)c(Cl)c1 (configuration not stated) 1.51%, Cc1ccnc(N2C(=O)c3ccccc3C2Nc2ccc3c(c2)OCCO3)c1 (configuration not stated) -4.54%, CCN(CC)C(=O)N1CCN(C(=O)c2ccc(C)cn2)CC1 2.24%, CCOC(=O)CSc1nnc(-c2cccc(Br)c2)o1 0.795%, CN=C1SC(C(=O)O)CC(=O)N1C (configuration not stated) 2.14%, CC1=C(C(=O)OCc2ccccc2)C(c2ccco2)n2ncnc2N1 (configuration not stated) 1.06%

Potency, active:
Cc1nnc(SCc2ccc(C(=O)c3ccc(Cl)cc3)o2)n1-c1ccccc1 12.6 µM, Cc1cc2nc(-c3ccc(NC(=O)c4cccnc4)cc3)oc2cc1C 12.6 µM, Cc1ccc(-c2noc(-c3ccccc3C(=O)NCC3CCCO3)n2)cc1 (configuration not stated) 12.6 µM, COc1ccc(NC(=O)c2ccc(OC)cc2)cc1 2 µM, Cc1nn2c3cc(N4CCOCC4)ccc3nc2c2ccccc12 2 µM, COC(=O)c1cc(NC2c3ccccc3C(=O)N2c2ccc(Cl)cn2)cc(C(=O)OC)c1 (configuration not stated) 7.94 µM, CCOC(=O)c1nc(-c2ccc3c(c2)OCO3)[nH]c1C 15.8 µM, COc1ccc(OCc2cccc(C(=O)N3CCCC3)c2)cc1 25.1 µM, Cc1nc(-c2ccc(NC(=O)c3cccs3)cc2)cs1 1.26 µM, COc1ccc(-c2nc3n(c2Br)CCC3)cc1 12.6 µM, CN(C(=O)c1ccccn1)c1nnc(-c2ccccn2)s1 10 µM, CC(C)C(=O)Nc1cccc(C(=O)Nc2ccc3c(c2)OCO3)c1 15.8 µM, c1c2c(cc3sc(N4CCCCC4)nc13)OCCO2 1.58 µM, COC(=O)c1ccc(NCC(=O)c2ccccc2)cc1 7.94 µM, COc1ccc2nc(NC(=O)c3ccc(Br)s3)sc2c1 12.6 µM, Cn1c(-c2ccco2)nc2cc3ccccc3cc21 0.501 µM, Cc1ccnc(-n2sc3ccccc3c2=O)n1 20 µM, O=C(c1cc(-c2cccs2)on1)N1CCCCC1 15.8 µM, C/C(=C\C(=O)c1ccccc1)Nc1cccc(O)c1 7.94 µM, COc1cccc(-c2nc3cc(C)ccc3o2)c1 3.98 µM, COC(=O)C1C(=O)c2c([nH]c(C(=O)OCCSC)c2C)CC1C (configuration not stated) 7.94 µM
